Test results taken from PubChem BioAssay (NCI).
“And” between values parts separate entries of the source, which are not always exact repeats. Identical values can stand only once. Compounds without any hit were thinned out: in the full panel of roughly 83,000, 20% have a hit.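 Single-dose data. Exposure time 48 hours. Values below 10 considered active.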 The source made the active and inactive calls.

Assays:
Assay in all cases: NCI-60 one-dose screen, 48 h (100 = growth as untreated, 0 = no growth, -100 = all killed)
Details in all cases: 10 µM unless noted
HCT-15 colon = test system: HCT-15 colon
HT29 colon = test system: HT29 colon
SNB-75 CNS = test system: SNB-75 CNS
U251 CNS = test system: U251 CNS
PC-3 prostate = test system: PC-3 prostate
SK-MEL-5 melanoma = test system: SK-MEL-5 melanoma
UACC-62 melanoma = test system: UACC-62 melanoma
LOX IMVI melanoma = test system: LOX IMVI melanoma
SK-MEL-28 melanoma = test system: SK-MEL-28 melanoma
SK-MEL-2 melanoma = test system: SK-MEL-2 melanoma
EKVX NSCLC = test system: EKVX NSCLC
SN12C renal = test system: SN12C renal
UO-31 renal = test system: UO-31 renal
TK-10 renal = test system: TK-10 renal
ACHN renal = test system: ACHN renal
CAKI-1 renal = test system: CAKI-1 renal
A498 renal = test system: A498 renal
CCRF-CEM leukemia = test system: CCRF-CEM leukemia
MOLT-4 leukemia = test system: MOLT-4 leukemia
SNB-19 CNS = test system: SNB-19 CNS

| SMILES | growth (HCT-15 colon) | growth (HT29 colon) | growth (SNB-75 CNS) | growth (U251 CNS) | growth (PC-3 prostate) | growth (SK-MEL-5 melanoma) | growth (UACC-62 melanoma) | growth (LOX IMVI melanoma) | growth (SK-MEL-28 melanoma) | growth (SK-MEL-2 melanoma) | growth (EKVX NSCLC) | growth (SN12C renal) | growth (UO-31 renal) | growth (TK-10 renal) | growth (ACHN renal) | growth (CAKI-1 renal) | growth (A498 renal) | growth (CCRF-CEM leukemia) | growth (MOLT-4 leukemia) | growth (SNB-19 CNS) |
| --- | --- | --- | --- | --- | --- | --- | --- | --- | --- | --- | --- | --- | --- | --- | --- | --- | --- | --- | --- | --- |
| NC(=S)N/N=C(\c1ccc(Br)cc1)C1CC1 | 81.8% (inactive) and 82.9% (inactive) | 68.4% (inactive) | 87.1% (inactive) and 76.7% (inactive) | 93.2% (inactive) | 84.1% (inactive) and 61.5% (inactive) | 100% (inactive) and 95.9% (inactive) | 98.4% (inactive) | 86.2% (inactive) | 102% (inactive) and 103% (inactive) | 92.8% (inactive) | 58% (inactive) and 68.4% (inactive) | 89.5% (inactive) | 61.4% (inactive) and 56.8% (inactive) | 119% (inactive) | 95.7% (inactive) and 93% (inactive) | 83.7% (inactive) and 81.4% (inactive) | 99.5% (inactive) | 52.5% (inactive) and 55.6% (inactive) | 38% (inactive) and 45.2% (inactive) | – |
| CC(C)Cc1ccc(C(C)C(=O)NCc2ccc(Cn3c(=O)sn(CCCCl)c3=O)cc2)cc1 (stereo not drawn) | 103% (inactive) and -35.9% (active) | 104% (inactive) and -64% (active) | 105% (inactive) and -18% (active) | 95.6% (inactive) and 7.88% (active) | 91.9% (inactive) and -69.6% (active) | 91.8% (inactive) and -78.1% (active) | 92.6% (inactive) and -68.6% (active) | 90.7% (inactive) and -93.1% (active) | 107% (inactive) and -71.8% (active) | 103% (inactive) and -3.28% (active) | 89.3% (inactive) and -64.7% (active) | 98.7% (inactive) and -60.5% (active) | 77% (inactive) and -100% (active) | 88% (inactive) and -91.9% (active) | 97.3% (inactive) and -100% (active) | 87.1% (inactive) and -86.6% (active) | 87.8% (inactive) and 55.6% (inactive) | 53.4% (inactive) and 3.84% (active) | – | – |
| CC(=O)Nc1ccc(O)cc1 | 103% (inactive) and 109% (inactive) and 105% (inactive) | 99.8% (inactive) and 96.8% (inactive) and 108% (inactive) | 99.8% (inactive) and 91.8% (inactive) and 104% (inactive) | 102% (inactive) and 106% (inactive) and 107% (inactive) | 90.4% (inactive) and 136% (inactive) and 97.6% (inactive) | 98% (inactive) and 113% (inactive) and 112% (inactive) | 99.9% (inactive) and 102% (inactive) and 106% (inactive) | 103% (inactive) and 101% (inactive) and 106% (inactive) | 114% (inactive) and 66.2% (inactive) and 125% (inactive) | 95.7% (inactive) and 81.9% (inactive) and 108% (inactive) | 95% (inactive) and 101% (inactive) and 113% (inactive) | 90.2% (inactive) and 102% (inactive) and 108% (inactive) | 84.3% (inactive) and 98% (inactive) and 90% (inactive) | 87.4% (inactive) and 69.9% (inactive) and 101% (inactive) | 100% (inactive) and 104% (inactive) | 98% (inactive) and 94.4% (inactive) and 101% (inactive) | 100% (inactive) and 102% (inactive) and 94.1% (inactive) | 88.7% (inactive) and 108% (inactive) | – | – |
| CN1CCN(Cc2occc(=O)c2O)CCN(C)CCN(Cc2occc(=O)c2O)CC1 | 107% (inactive) and 36% (inactive) | 96.3% (inactive) and 11.1% (inactive) | 100% (inactive) | 94.8% (inactive) and 23.1% (inactive) | 80.3% (inactive) and 35.6% (inactive) | 81.4% (inactive) and 47.8% (inactive) | – | 99.1% (inactive) and 43% (inactive) | 64.4% (inactive) | 105% (inactive) and 64.9% (inactive) | 104% (inactive) and 62.8% (inactive) | 87.9% (inactive) and 82.7% (inactive) | – | 100% (inactive) and 65.2% (inactive) | 106% (inactive) and 94% (inactive) | – | 95.8% (inactive) and 13% (inactive) | 91.5% (inactive) and 49% (inactive) | 97.2% (inactive) and 47.9% (inactive) | 98% (inactive) and 87.6% (inactive) |
| CNc1ccc2nc3ccc(=[N+](C)C)cc-3sc2c1 | 17.2% (inactive) and 9.61% (active) | 9.87% (active) and 38.1% (inactive) | -53.5% (active) | -48.5% (active) and -15.5% (active) | 1.57% (active) and 1.01% (active) | -97% (active) and -61.1% (active) | 4.52% (active) and -3.38% (active) | -57.5% (active) and -44.1% (active) | -31.3% (active) and 27.9% (inactive) | 4.78% (active) and 4.79% (active) | 40.9% (inactive) and 44.1% (inactive) | -22% (active) and -62.5% (active) | 26.7% (inactive) and 33.7% (inactive) | -3.64% (active) and 17.3% (inactive) | 14.6% (inactive) and -27.6% (active) | 11.2% (inactive) and 4.64% (active) | 57.8% (inactive) and 49.1% (inactive) | 9.67% (active) and 11.8% (inactive) | -8.79% (active) and 12.2% (inactive) | – |
| O=C(N/N=C/c1ccccc1)N/N=C/c1ccccc1 | 104% (inactive) and 103% (inactive) | 109% (inactive) and 105% (inactive) | 103% (inactive) and 88% (inactive) | 114% (inactive) and 97.8% (inactive) | 97.7% (inactive) | 106% (inactive) and 94.5% (inactive) | 101% (inactive) | 117% (inactive) and 103% (inactive) | – | 123% (inactive) and 119% (inactive) | 104% (inactive) and 101% (inactive) | 103% (inactive) and 114% (inactive) | 92.4% (inactive) and 102% (inactive) | 119% (inactive) and 110% (inactive) | 109% (inactive) and 111% (inactive) | – | 61.3% (inactive) | 98.6% (inactive) and 102% (inactive) | 91.8% (inactive) and 113% (inactive) | 105% (inactive) and 106% (inactive) |
| Cc1cc(O)c(C(C)C)cc1S(=O)(=O)O (tested in a mixture with another compound) | 96.7% (inactive) and 7.09% (active) and 99.5% (inactive) | 100% (inactive) and -3.9% (active) and 109% (inactive) | 84.1% (inactive) and 10.4% (inactive) and 80.2% (inactive) | 90.3% (inactive) and 9.28% (active) and 102% (inactive) | 96.1% (inactive) and 19.8% (inactive) and 81.7% (inactive) | 96.6% (inactive) and -34% (active) and 99.9% (inactive) | 87.4% (inactive) and 32.5% (inactive) and 91.3% (inactive) | 92.1% (inactive) and 0.911% (active) and 107% (inactive) | – | 99.6% (inactive) and 54% (inactive) and 112% (inactive) | 93.2% (inactive) and 29.5% (inactive) | 92.4% (inactive) and 22.6% (inactive) and 102% (inactive) | – | 87.8% (inactive) and 33.8% (inactive) and 132% (inactive) | 91.8% (inactive) and 10.8% (inactive) and 92.4% (inactive) | 67.7% (inactive) and 12.1% (inactive) and 74.4% (inactive) | 103% (inactive) and -18.3% (active) and 112% (inactive) | 94.5% (inactive) and 16.4% (inactive) | 118% (inactive) and 9.88% (active) and 107% (inactive) | 103% (inactive) and 35.4% (inactive) and 100% (inactive) |
| CC(O)Cn1cnc2c1c(=O)n(C)c(=O)n2C (stereo not drawn) | 96.4% (inactive) | 109% (inactive) | 83.5% (inactive) | 81.8% (inactive) | – | 101% (inactive) | 100% (inactive) | 87.1% (inactive) | 103% (inactive) | 98.7% (inactive) | 100% (inactive) | 98.4% (inactive) | 88.7% (inactive) | 135% (inactive) | 98% (inactive) | 99.4% (inactive) | 110% (inactive) | – | – | 104% (inactive) |
| COc1ccc2c(=O)cc(-c3ccccc3)[nH]c2c1 | 22.6% (inactive) and 19.2% (inactive) | -3.3% (active) and 5.55% (active) | 13.8% (inactive) and 9.61% (active) | 12.2% (inactive) and 15.6% (inactive) | 18.5% (inactive) and 19.4% (inactive) | 21.5% (inactive) and 12.7% (inactive) | 38.4% (inactive) and 20% (inactive) | 48.3% (inactive) and 49% (inactive) | 39.3% (inactive) and 70.8% (inactive) | 31.4% (inactive) and -8.1% (active) | 48.9% (inactive) and 18.9% (inactive) | 45.7% (inactive) and 42.7% (inactive) | 41.7% (inactive) and 8.7% (active) | 48.4% (inactive) and 63.7% (inactive) | 54.4% (inactive) and 51.9% (inactive) | 24.6% (inactive) | 50.7% (inactive) | 14% (inactive) and 12.2% (inactive) | 26.9% (inactive) and 6.72% (active) | – |
